About 1,500 (65%) of roughly 2,300 compounds were called active. Cut-off read from the data, not from the text of the source: active = inhibition above about 18%; inactive = the rest. The set was probably picked from earlier hits. Not all results are given here.

The target in the test is Heat shock protein HSP 90-alpha (Homo sapiens) (UniProt P07900). Briefly: HSP90 inhibitors, confirmation, cell lysate, luminescence (AID 1846).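 Note: 0% = vehicle wells and 100% = reference inhibitor wells.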 Particulars: rabbit reticulocyte lysate, luciferase refolding luminescence, 3 h; at 5.9 µM; hits give high values.
Usually inhibition stands for the share of the control response that was lost under treatment. As for `COc1cccc(-c2nc3ccc(N4CCN(C)CC4)cc3[nH]2)c1`, the inhibition is 69.3% (active). The figure for `O=c1c2ccccc2nc(/C=C/c2ccco2)n1-c1ccccc1O` is 9.67% (inactive).

(Values after PubChem BioAssay AID1846 (The Scripps Research Institute Molecular Screening Center, 2009).)
